Measurements as given in paper PMC9911399, “Two distinct binding modes provide the RNA-binding protein RbFox with extraordinary sequence specificity”.
Residue numbers refer to the chain shown, from its start. Whole data set: some 16,000 sequences, median “ka relative to ugcaugu” near 0.0091, cut for the highest 2% near 0.032. This is one part of a sample in which the highest values are shown more often than they occur.

T1: RBFOX1 RRM (Homo sapiens, UniProt Q9NWB1 109-208)
T1 sequence: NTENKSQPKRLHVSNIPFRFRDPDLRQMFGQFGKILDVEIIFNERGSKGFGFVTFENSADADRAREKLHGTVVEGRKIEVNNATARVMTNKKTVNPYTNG

B1: AUUGUUU (DNA:RNA)
RNA: GGGAGACCGGAAUUCAGAUUGUCCAUUGUUUUUAAAUCCCGUCGUAGCCACCA
DNA 1: CAATCTGAATTCCGGTCTCCC
DNA 2: TGGTGGCTACGACGGGATT
B2: GUUCAGC (DNA:RNA)
RNA: B1 RNA with A25G, G28C, U29A, U30G, U31C
DNA 1: CAATCTGAATTCCGGTCTCCC
DNA 2: TGGTGGCTACGACGGGATT
B3: AAUAUGG (DNA:RNA)
RNA: B1 RNA with U26A, G28A, U30G, U31G
DNA 1: CAATCTGAATTCCGGTCTCCC
DNA 2: TGGTGGCTACGACGGGATT
B4: CGCGAUU (DNA:RNA)
RNA: B1 RNA with A25C, U26G, U27C, U29A
DNA 1: CAATCTGAATTCCGGTCTCCC
DNA 2: TGGTGGCTACGACGGGATT
B5: UAUGUGA (DNA:RNA)
RNA: B1 RNA with A25U, U26A, U30G, U31A
DNA 1: CAATCTGAATTCCGGTCTCCC
DNA 2: TGGTGGCTACGACGGGATT
B6: GUAUUGA (DNA:RNA)
RNA: B1 RNA with A25G, U27A, G28U, U30G, U31A
DNA 1: CAATCTGAATTCCGGTCTCCC
DNA 2: TGGTGGCTACGACGGGATT
B7: ACGGAUU (DNA:RNA)
RNA: B1 RNA with U26C, U27G, U29A
DNA 1: CAATCTGAATTCCGGTCTCCC
DNA 2: TGGTGGCTACGACGGGATT
B8: GGAUUUU (DNA:RNA)
RNA: B1 RNA with A25G, U26G, U27A, G28U
DNA 1: CAATCTGAATTCCGGTCTCCC
DNA 2: TGGTGGCTACGACGGGATT
B9: GGGGAAU (DNA:RNA)
RNA: B1 RNA with A25G, U26G, U27G, U29A, U30A
DNA 1: CAATCTGAATTCCGGTCTCCC
DNA 2: TGGTGGCTACGACGGGATT
B10: GGGGCGU (DNA:RNA)
RNA: B1 RNA with A25G, U26G, U27G, U29C, U30G
DNA 1: CAATCTGAATTCCGGTCTCCC
DNA 2: TGGTGGCTACGACGGGATT
B11: GGGCGUU (DNA:RNA)
RNA: B1 RNA with A25G, U26G, U27G, G28C, U29G
DNA 1: CAATCTGAATTCCGGTCTCCC
DNA 2: TGGTGGCTACGACGGGATT
B12: CGGGCGU (DNA:RNA)
RNA: B1 RNA with A25C, U26G, U27G, U29C, U30G
DNA 1: CAATCTGAATTCCGGTCTCCC
DNA 2: TGGTGGCTACGACGGGATT
B13: CGGGAUU (DNA:RNA)
RNA: B1 RNA with A25C, U26G, U27G, U29A
DNA 1: CAATCTGAATTCCGGTCTCCC
DNA 2: TGGTGGCTACGACGGGATT
B14: GGGAAAU (DNA:RNA)
RNA: B1 RNA with A25G, U26G, U27G, G28A, U29A, U30A
DNA 1: CAATCTGAATTCCGGTCTCCC
DNA 2: TGGTGGCTACGACGGGATT
B15: GUUAAAU (DNA:RNA)
RNA: B1 RNA with A25G, G28A, U29A, U30A
DNA 1: CAATCTGAATTCCGGTCTCCC
DNA 2: TGGTGGCTACGACGGGATT
B16: GGGAUUU (DNA:RNA)
RNA: B1 RNA with A25G, U26G, U27G, G28A
DNA 1: CAATCTGAATTCCGGTCTCCC
DNA 2: TGGTGGCTACGACGGGATT
B17: UCCGGCA (DNA:RNA)
RNA: B1 RNA with A25U, U26C, U27C, U29G, U30C, U31A
DNA 1: CAATCTGAATTCCGGTCTCCC
DNA 2: TGGTGGCTACGACGGGATT
B18: ACUUCCC (DNA:RNA)
RNA: B1 RNA with U26C, G28U, U29C, U30C, U31C
DNA 1: CAATCTGAATTCCGGTCTCCC
DNA 2: TGGTGGCTACGACGGGATT
B19: ACGCCGU (DNA:RNA)
RNA: B1 RNA with U26C, U27G, G28C, U29C, U30G
DNA 1: CAATCTGAATTCCGGTCTCCC
DNA 2: TGGTGGCTACGACGGGATT
B20: UGCCAAA (DNA:RNA)
RNA: GGGAGACCGGAAUUCAGAUUGUCCUGCCAAAUUAAAUCCCGUCGUAGCCACCA
DNA 1: CAATCTGAATTCCGGTCTCCC
DNA 2: TGGTGGCTACGACGGGATT
B21: GAGAGCA (DNA:RNA)
RNA: B20 RNA with U25G, G26A, C27G, C28A, A29G, A30C
DNA 1: CAATCTGAATTCCGGTCTCCC
DNA 2: TGGTGGCTACGACGGGATT
B22: GAGCAUG (DNA:RNA)
RNA: B20 RNA with U25G, G26A, C27G, A30U, A31G
DNA 1: CAATCTGAATTCCGGTCTCCC
DNA 2: TGGTGGCTACGACGGGATT
B23: GAGCAGA (DNA:RNA)
RNA: B20 RNA with U25G, G26A, C27G, A30G
DNA 1: CAATCTGAATTCCGGTCTCCC
DNA 2: TGGTGGCTACGACGGGATT
B24: GAGCACG (DNA:RNA)
RNA: B20 RNA with U25G, G26A, C27G, A30C, A31G
DNA 1: CAATCTGAATTCCGGTCTCCC
DNA 2: TGGTGGCTACGACGGGATT

molecular target: T1, RBFOX1 RRM; test: EMSA; HiTS-Eq, 1 nM pool, 10 min; buffer printed only for the single-RNA assays: 10 mM Tris pH 7.5, 150 mM NaCl, 3.4 mM EDTA, 0.001% NP-40, 30 C; settings: tags: His6 N-terminal (pET28a); label: 5' 32P
Summary of the method: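 Purified RbFox RRM, wild type or mutant, was incubated for 10 min in 50 µL with 1 nM of a 5′-radiolabelled RNA pool carrying 7 randomized nucleotides, whose flanks were annealed to DNA oligonucleotides, over a series of increasing protein concentrations. Unbound RNA was resolved on 8% native PAGE, cut out, reverse-transcribed, barcoded by PCR and sequenced on an Illumina HiSeq 2500. Relative association constants were derived from changes in read counts for each RNA species versus the control reaction and normalised to the cognate motif.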

Binder	binding signal
B1	0.0146 KA relative to UGCAUGU
B2	0.0147 KA relative to UGCAUGU
B3	0.00711 KA relative to UGCAUGU
B4	0.0158 KA relative to UGCAUGU
B5	0.0133 KA relative to UGCAUGU
B6	0.0118 KA relative to UGCAUGU
B7	0.00809 KA relative to UGCAUGU
B8	0.0184 KA relative to UGCAUGU
B9	0.0354 KA relative to UGCAUGU
B10	0.0374 KA relative to UGCAUGU
B11	0.0253 KA relative to UGCAUGU
B12	0.029 KA relative to UGCAUGU
B13	0.03 KA relative to UGCAUGU
B14	0.0288 KA relative to UGCAUGU
B15	0.00766 KA relative to UGCAUGU
B16	0.0372 KA relative to UGCAUGU
B17	0.0141 KA relative to UGCAUGU
B18	0.00296 KA relative to UGCAUGU
B19	0.00555 KA relative to UGCAUGU
B20	0.0103 KA relative to UGCAUGU
B21	0.0187 KA relative to UGCAUGU
B22	0.713 KA relative to UGCAUGU
B23	0.0147 KA relative to UGCAUGU
B24	0.0394 KA relative to UGCAUGU
